From PubChem BioAssay
Cycloheximide cs: Cycloheximide Counterscreen for Small Molecule Inhibitors of Shiga Toxin. AID 2314, 2010. max response, %. actives 12% (n = 300,000). cell reporter, cycloheximide protein synthesis inhibition counterscreen; in the data active = max response mostly above about 13%, no sharp cut-off; inactive = mostly below about 14%; note: read at 38.3 µM for the half of the compounds with a filed dose; 0% is about no effect
LmPK inhibitor: qHTS Assay for Inhibitors of Leishmania Mexicana Pyruvate Kinase (LmPK) | Q27686 | purified LmPK, Kinase-Glo ATP luminescence, 1 h | Potency, µM (series often up to 57.5 µM), inactives show at the top dose activity change, negative = inhibition, usual class: inhibitors | actives 0.37% (n = 290,000); note: potency is the fitted concentration of half-maximal effect; % is set by controls: 0 for no effect and ±100 for the full control effect
Target sequence (Q27686 whole entry, looked up): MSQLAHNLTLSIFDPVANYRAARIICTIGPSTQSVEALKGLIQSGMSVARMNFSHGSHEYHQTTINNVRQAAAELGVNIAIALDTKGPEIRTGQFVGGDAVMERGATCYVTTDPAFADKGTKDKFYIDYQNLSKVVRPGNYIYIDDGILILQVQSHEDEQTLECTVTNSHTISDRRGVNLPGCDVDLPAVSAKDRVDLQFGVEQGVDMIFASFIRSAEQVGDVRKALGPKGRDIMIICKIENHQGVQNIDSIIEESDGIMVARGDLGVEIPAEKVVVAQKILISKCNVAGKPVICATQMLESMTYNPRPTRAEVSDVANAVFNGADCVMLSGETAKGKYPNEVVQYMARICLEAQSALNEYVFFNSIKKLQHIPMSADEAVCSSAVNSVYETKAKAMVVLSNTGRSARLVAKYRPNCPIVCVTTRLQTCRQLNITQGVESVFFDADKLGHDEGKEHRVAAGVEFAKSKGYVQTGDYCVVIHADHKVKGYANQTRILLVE
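Screened at intermediate enzyme activity to detect both inhibitors and activators: LmPK at 0.1 nM, with a 0.5 nM enzyme column as activation reference. PEP 0.5 mM, ADP 0.1 mM; ATP detected by luminescence after 1 h.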
NS1 inh: qHTS Assay for Inhibitors of Influenza NS1 Protein Function. Potency, µM (highest dose often 46.1 µM), without a hit: at the highest dose activity, positive = more growth. actives 0.4% (n = 270,000). AID 2326, 2010; calls by dose curve; note: potency is the fitted concentration of half-maximal effect; actives are rising curves; nearly all actives have a fitted effect of over 50% in size
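Growth recovery, yeast-based: influenza A NS1 expressed in S. cerevisiae causes slow growth, and suppressors are detected by OD600. The parent strain without NS1 is used as positive control.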
TbPYK inhibitor: qHTS of Trypanosoma Brucei Inhibitors | pyruvate kinase (Trypanosoma brucei), Q57TT1 | TbPYK enzyme, Kinase-Glo Plus ATP luminescence, 45 min | Potency, µM (top dose mostly 76.8 µM), without a hit: top-dose activity, negative = inhibition, actives largely listed as inhibitors | actives 0.12% (n = 410,000) | AID 624173, 2012; note: potency is the fitted concentration of half-maximal effect; % is set by controls: 0 for no effect and ±100 for the full control effect; nearly all actives have a fitted effect of over 50% in size
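TbPYK + substrate in 50 mM TEA pH 7.2, 100 mM KCl, 10 mM MgCl2, 0.05% BSA, 0.01% Tween-20; cpd pinned; ADP 130 uM final; 45 min RT; Kinase-Glo Plus 10 min; luminescence endpoint.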
Shiga inhibitor: A qHTS for Small Molecule Inhibitors of Shiga Toxin | inhibition, % at 38.7 µM | AID 2315, 2010 | Vero cells, Shiga toxin protein synthesis inhibition reporter | actives 9.2% (n = 290,000); in the data active = inhibition mostly above about 28%, no sharp cut-off; inactive = mostly below about 43%; note: 0% is about no effect
SARS PLpro yeast: qHTS of Yeast-based Assay for SARS-CoV PLP; S. cerevisiae expressing SARS-CoV PLpro, growth rescue; Potency, µM (titrated, usually from 32.9 µM), for inactives: at the highest dose activity, positive = growth rescue, usual class: activators; actives 0.19% (n = 330,000); AID 485353, 2010; calls by dose curve; note: potency is the fitted concentration of half-maximal effect; 0% is about no effect; nearly all actives have a fitted effect of over 55% in size
The depositor's hits bear a star. The entries come from a sample that favours hits as a whole. Unless noted, calls come from the whole dose curve; as a rule, active = well fitted curve in the direction sought with a large enough effect; inconclusive = small, poorly fitted or top-dose-only effect, or another doubt; inactive = no such curve, though single readings can be large; an effect the other way counts as inactive or inconclusive.

Screening Cc1ccc(Nc2cccc(C(F)(F)F)c2)nn1 returned TbPYK inhibitor 2%.
`CC[n+]1c(C)sc2c3ccsc3ccc21` gave Cycloheximide cs 10, LmPK inhibitor -10%, TbPYK inhibitor 4µM*, Shiga inhibitor -3 and SARS PLpro yeast 2%.
Screening O=C(NCCNC(=O)c1cccc(O)c1)c1cccc(O)c1 returned Cycloheximide cs -2, LmPK inhibitor 0%, NS1 inh 2%, TbPYK inhibitor 1%, Shiga inhibitor -12 and SARS PLpro yeast -2%.
`CCCCCCC(=O)N1C/C=C\C(c2ccc(OC)cc2)N(Cc2ccc(F)cc2)C(=O)C1Cc1ccccc1` (centres undefined) gave Cycloheximide cs 12 and Shiga inhibitor 17.
CC(=O)c1cc(C(=O)Nc2cccc(C)c2)c2ccccn12 was read as TbPYK inhibitor 1%.
`O=C1C(C=NCc2ccco2)=C(O)c2ccccc21` gave Cycloheximide cs 25*, LmPK inhibitor -25%, NS1 inh -11%, TbPYK inhibitor 0%, Shiga inhibitor 79* and SARS PLpro yeast 1%.
For CSc1nc(-c2ccc(Cl)cc2)nn1S(=O)(=O)c1ccc(Cl)cc1 the results were Cycloheximide cs 7, LmPK inhibitor 1%, NS1 inh 7%, TbPYK inhibitor 6%, Shiga inhibitor 14 and SARS PLpro yeast 24%.
`O=C(Nc1ccc(CN2CCOCC2)cc1)c1ccc(Br)cc1` gave Cycloheximide cs 17*, LmPK inhibitor 3%, NS1 inh 13%, TbPYK inhibitor 3%, Shiga inhibitor 31 and SARS PLpro yeast 5%.
For CC(C)Oc1ccc(C(=O)Nc2ccc(NC(=O)c3ccco3)c(Cl)c2)cc1 the results were Cycloheximide cs 40*, LmPK inhibitor -2%, NS1 inh -13%, TbPYK inhibitor 7%, Shiga inhibitor 50* and SARS PLpro yeast 0%.
Cc1ccccc1-n1cc(-c2ccc(Br)cc2)nc1SCC(N)=O was read as Cycloheximide cs 0, LmPK inhibitor -4%, NS1 inh -8%, TbPYK inhibitor 3%, Shiga inhibitor 1 and SARS PLpro yeast -1%.
Screening CCOc1ccc(CN(C(=O)c2ccccn2)c2ccc(OC)c(Cl)c2)cc1 returned Cycloheximide cs 31, LmPK inhibitor 8%, NS1 inh -2%, TbPYK inhibitor 1%, Shiga inhibitor 64* and SARS PLpro yeast -3%.
Screening CCOCCn1cnc2sc(C(=O)NCC(=O)OCC)c(C)c2c1=O returned Cycloheximide cs 23*, LmPK inhibitor -7%, NS1 inh -4%, TbPYK inhibitor 4%, Shiga inhibitor 32* and SARS PLpro yeast 4%.
For O=C(OCc1ccccc1)c1cccnc1Cl the results were Cycloheximide cs 10, LmPK inhibitor -5%, TbPYK inhibitor 1%, Shiga inhibitor 19 and SARS PLpro yeast 2%.
COC(=O)c1ccc(NC(=S)N2CCCC2)cc1 was read as Cycloheximide cs 8, LmPK inhibitor 4%, TbPYK inhibitor 1%, Shiga inhibitor 26 and SARS PLpro yeast 3%.
For Oc1ccc(Br)cc1-c1cc(-c2ccccc2F)[nH]n1 the results were Cycloheximide cs 64*, LmPK inhibitor -1%, NS1 inh 5%, TbPYK inhibitor -6%, Shiga inhibitor 77* and SARS PLpro yeast 0%.
Screening CCOc1ccccc1OCC(=O)OC(C)C(=O)Nc1ncc(Cl)cc1Cl (centres undefined) returned TbPYK inhibitor 2% and SARS PLpro yeast 3%.
Screening Cc1nc(NC(=O)c2ccccc2)sc1-c1csc(N)n1 returned Cycloheximide cs 29*, LmPK inhibitor -19%, NS1 inh -9%, TbPYK inhibitor -8%, Shiga inhibitor 48* and SARS PLpro yeast -20%.
Screening COc1cccc(N2C(C(C)=O)=NN(c3ccccc3)C2c2ccc(N3CCOCC3)cc2)c1 (centres undefined) returned Cycloheximide cs 64*, LmPK inhibitor 2%, NS1 inh -23%, TbPYK inhibitor -21%, Shiga inhibitor 69* and SARS PLpro yeast -28%.
For CCCC1CCC(c2nc(-c3cccnc3)no2)CC1 (centres undefined) the results were Cycloheximide cs 62*, LmPK inhibitor -2%, NS1 inh -7%, TbPYK inhibitor 0%, Shiga inhibitor 45 and SARS PLpro yeast 5%.
Screening COc1cc(/C=C/C(=O)Nc2ccc3nc4n(c(=O)c3c2)CCCC4)cc(OC)c1OC returned Cycloheximide cs -4, LmPK inhibitor 0%, TbPYK inhibitor -3%, Shiga inhibitor -13 and SARS PLpro yeast -3%.
Screening Cc1ccc(N2C(=O)c3ccccc3C2Nc2ccccc2)nc1 (centres undefined) returned Cycloheximide cs 10, LmPK inhibitor 5%, NS1 inh -9%, TbPYK inhibitor -4%, Shiga inhibitor 30 and SARS PLpro yeast -7%.
COc1ccc(OC)c(NC(=O)Cn2c(=O)n(Cc3nc(C)no3)c(=O)c3ccccc32)c1 was read as TbPYK inhibitor -3%.
CCOc1ccc(-c2nnc(SCC(=O)NCCc3ccccc3)nc2-c2ccc(OCC)cc2)cc1 was read as TbPYK inhibitor -3%.
For COc1ccc(CNC(=O)c2sccc2C)cc1 the results were Cycloheximide cs 15*, LmPK inhibitor -1%, NS1 inh -14%, TbPYK inhibitor -1%, Shiga inhibitor 22 and SARS PLpro yeast 1%.
Screening CC1CCCCC12NC(=O)N(CC(=O)N1CCN(c3ncccn3)CC1)C2=O (centres undefined) returned TbPYK inhibitor 1% and SARS PLpro yeast 9%.
For COc1ccc(OCC(=O)Nc2ccc(C)cc2)cc1 the results were Cycloheximide cs 26*, LmPK inhibitor 2%, NS1 inh -100%, TbPYK inhibitor -1%, Shiga inhibitor 60* and SARS PLpro yeast -11%.
For CCOc1ccc(-c2ccc(SCC(=O)Nc3nnc(C)s3)nn2)cc1 the results were Cycloheximide cs 10, LmPK inhibitor 7%, TbPYK inhibitor 3%, Shiga inhibitor 19 and SARS PLpro yeast 0%.
Cc1ccnc(NC2CCCCC2)c1 was read as Cycloheximide cs 31*, LmPK inhibitor -4%, TbPYK inhibitor -1%, Shiga inhibitor 109* and SARS PLpro yeast 2%.
For CCCCN(CC)CCCNC(=O)c1nn(-c2ccc(OC)cc2)c(=O)c2c1c1ccccc1n2C the results were TbPYK inhibitor -1%.
CCOc1ccc(N=CNc2ccc(OCC)cc2)cc1 was read as Cycloheximide cs 1, LmPK inhibitor 0%, NS1 inh 3%, TbPYK inhibitor 0%, Shiga inhibitor 20 and SARS PLpro yeast 2%.
For O=C1c2ccccc2C(=O)N1CCSC(=S)N1CCOCC1 the results were Cycloheximide cs 26*, LmPK inhibitor 7%, NS1 inh 7%, TbPYK inhibitor -1%, Shiga inhibitor 51 and SARS PLpro yeast 3%.
